The record followed here is PubChem BioAssay (NCATS).

Values joined by “and” are separate entries in the source; they are usually repeats but may differ in a detail not shown here. Equal entries are not always repeated. Results filed as inconclusive are left out. Active and inactive are the calls of the source. Unless noted, calls come from the whole dose curve; as a rule, active = well fitted curve in the direction sought with a large enough effect; inconclusive = small, poorly fitted or top-dose-only effect, or another doubt; inactive = no such curve, though single readings can be large; an effect the other way counts as inactive or inconclusive.

Experiment [1] can be described thus: qHTS to identify inhibitors of the type 1 interferon - major histocompatibility complex class I in skeletal muscle: primary screen against the NCATS Mechanism Interrogation Plate v5.0 (MIPE) Libary (AID 1347411). Note: nearly all actives have a fitted effect of over 65% in size. Note: potency is the fitted concentration of half-maximal effect. In short, it runs like this:
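Immortalized human C25cl48 myoblasts with HiBit knocked into endogenous HLA-B*08:01 were stimulated with 4.0 ng/ml IFN-beta and exposed to compounds (11-point 1:3 titration, top 46 uM final) for 24 hrs at 37 C; HiBiT lytic luminescence measured.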
For orientation: Quantitative high-throughput screening tests each substance at several concentrations.

Experiment [2] can be described thus: Primary qHTS for inhibitors of nuclear receptor binding SET domain protein 2 (NSD2) in an isogenic RCH-ACV NSD2 p.E1099K mutant (9B) (AID 1645876). Note: nearly all actives have a fitted effect of over 70% in size. Note: potency is the fitted concentration of half-maximal effect.
Experiment [3] can be described thus: Primary qHTS for inhibitors of nuclear receptor binding SET domain protein 2 (NSD2) in an RCH-ACV wild type WT cells (2C) (AID 1645877). Note: nearly all actives have a fitted effect of over 70% in size. Note: potency is the fitted concentration of half-maximal effect.
Experiment [4] addresses Glutathione peroxidase 1 (Homo sapiens) (UniProt P07203). Nature of the experiment: Primary qHTS Assay for Inhibitors of Recombinant Selenoprotein Glutathione Peroxidase 1 (GPX1) (AID 1845191). Note: nearly all actives have a fitted effect of over 65% in size. In short, it runs like this: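 Recombinant GPX1 (10 nM final) was preincubated with compound for 30 min at room temperature, then reacted with 1 mM GSH, 0.5 mM CHP, 0.5 mM NADPH and 100 nM glutathione reductase; NADPH fluorescence (340/450 nm) was read at 0 and 15 min.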

Experiment [5] is described as follows: qHTS drug screen for cell cycle checkpoint inhibitors in PARPi-resistant BRCA-mutant ovarian cancer cell lines. (AID 1963452; calls by dose curve). Particulars: PEO1/OlaR viability, CellTiter-Glo luminescence, 96 h, stronger effect = lower value. The essentials: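 PEO1, PEO4 and PEO1/OlaR ovarian cancer cells, 600 per well, exposed 96 h at 37C to a dilution series. Viability read by CellTiter-Glo luminescence, normalized to DMSO and empty wells; activity summarized as Z-AUC.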

Experiment [6] concerns the target Phospholipid hydroperoxide glutathione peroxidase GPX4 (Homo sapiens) (UniProt P36969). Nature of the experiment: Primary qHTS Assay for Inhibitors of Recombinant Selenoprotein Glutathione Peroxidase 4 (GPX4) (AID 1845192). Note: nearly all actives have a fitted effect of over 65% in size. Particulars: outcome: dose series up to 50 µM unless noted. The essentials:
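GR-coupled readout: 100 nM GR, 1 mM GSH, 0.5 mM NADPH; NADPH fluorescence (ex 340/em 450 nm) read at t=0 and after 15 min RT. GPX4 200 nM, preincubated 30 min with compound; substrate 0.5 mM CHP.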

Experiment [7] deals with Luciferin 4-monooxygenase (Photinus pyralis) (UniProt P08659). The experiment is described as follows: Biochemical firefly luciferase enzyme assay for NPC (AID 624030).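 Note: purified P. pyralis luciferase at 10 nM with luciferin and ATP substrate; series mostly up to about 59 µM; 0% = DMSO and -100% = full luciferase inhibition by PTC124 control; nearly all actives have a fitted effect of over 70% in size.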 In short, it runs like this: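 Counter-screen for direct inhibition of the luciferase enzyme by approved-drug library compounds, run at 10 nM enzyme in 50 mM Tris acetate (final). Luminescence was read within 5 min of enzyme-buffer addition and normalized to PTC124 versus DMSO (0%).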
Luciferin 4-monooxygenase (Photinus pyralis), sequence (P08659 whole entry, looked up): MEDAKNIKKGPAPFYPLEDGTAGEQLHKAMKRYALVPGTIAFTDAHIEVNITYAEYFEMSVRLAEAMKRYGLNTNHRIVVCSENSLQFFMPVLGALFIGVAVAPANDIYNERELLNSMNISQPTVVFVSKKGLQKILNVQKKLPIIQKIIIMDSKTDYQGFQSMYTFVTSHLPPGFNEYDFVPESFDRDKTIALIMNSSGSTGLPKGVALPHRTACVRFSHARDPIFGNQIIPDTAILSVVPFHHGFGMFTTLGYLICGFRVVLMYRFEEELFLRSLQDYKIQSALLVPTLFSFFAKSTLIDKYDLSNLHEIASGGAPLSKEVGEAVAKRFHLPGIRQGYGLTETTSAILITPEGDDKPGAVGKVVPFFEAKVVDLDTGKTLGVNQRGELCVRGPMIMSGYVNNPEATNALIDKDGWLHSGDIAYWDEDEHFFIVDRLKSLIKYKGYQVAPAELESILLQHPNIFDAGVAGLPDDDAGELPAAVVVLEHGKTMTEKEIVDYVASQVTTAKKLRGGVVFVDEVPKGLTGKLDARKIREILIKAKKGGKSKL

The mark [8] stands for this setting: measured here: PEO1 parental Z-AUC.

Phospholipid hydroperoxide glutathione peroxidase GPX4 (Homo sapiens), sequence (P36969 whole entry, looked up): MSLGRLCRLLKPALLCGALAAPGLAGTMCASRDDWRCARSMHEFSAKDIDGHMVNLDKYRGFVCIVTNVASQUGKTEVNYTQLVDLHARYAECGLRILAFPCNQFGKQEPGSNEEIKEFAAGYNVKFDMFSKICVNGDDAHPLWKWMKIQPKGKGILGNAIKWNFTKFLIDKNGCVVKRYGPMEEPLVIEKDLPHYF
Glutathione peroxidase 1 (Homo sapiens), sequence (P07203 whole entry, looked up): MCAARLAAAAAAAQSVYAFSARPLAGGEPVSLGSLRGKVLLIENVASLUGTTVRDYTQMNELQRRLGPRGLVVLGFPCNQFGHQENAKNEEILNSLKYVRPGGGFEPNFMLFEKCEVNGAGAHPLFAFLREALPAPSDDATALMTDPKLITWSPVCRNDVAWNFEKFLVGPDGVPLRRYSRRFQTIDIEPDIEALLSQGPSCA

Take `O=C(O)c1ccccc1-c1ccc(/C=c2\sc3nc4cc(Br)cnc4n3c2=O)o1`: the Potency entry in experiment [1], in experiment [2], in experiment [3] and in experiment [4] was “inactive” each time. Moreover, the figures for the Z-AUC in experiment [5], in experiment [5] (setting [8]) and in experiment [5] (measured here: PEO4 Z-AUC) were -0.492 (inactive), -0.865 and -0.895, respectively.

For `CC(C)n1cc(-c2ccc3c(c2)N(C)CC3)c2c(NS(=O)(=O)c3ccn(C)n3)ccnc21`, the Potency entry in experiment [1], in experiment [2], in experiment [3] and in experiment [4] was “inactive” in each case. Moreover, the Z-AUC in experiment [5] was 1.52 (inactive); in experiment [5] (setting [8]), 0.948; in experiment [5] (measured here: PEO4 Z-AUC), 0.671.

Turning to `CC(C)(O)CC[C@@H](O)[C@](C)(O)[C@H]1CC[C@@]2(O)C3=CC(=O)[C@@H]4C[C@@H](O)[C@@H](O)C[C@]4(C)[C@H]3CC[C@]12C`, the Potency result in experiment [1], in experiment [2], in experiment [3] and in experiment [6] was “inactive” each time. For the same compound, the Z-AUC in experiment [5] was 0.631 (inactive); in experiment [5] (setting [8]) it was 0.684; in experiment [5] (measured here: PEO4 Z-AUC) it was 0.947.

Take `CN[C@@H](C)C(=O)N[C@H](C(=O)N1CCC[C@H]1C(=O)Nc1sc(-c2ncco2)nc1-c1ccccc1)C1CCCCC1`: the Potency entry in experiment [1], in experiment [2], in experiment [3] and in experiment [4] was “inactive” throughout. The Z-AUC was 1.87 (inactive) in experiment [5], 0.246 in experiment [5] (setting [8]) and 0.302 in experiment [5] (measured here: PEO4 Z-AUC).

Take `Nc1nc(OC(c2ccc(-c3cccc(F)c3)cc2)C(F)(F)F)cc(-c2ccc(C[C@@H](N)C(=O)O)cc2)n1` (stereo partly specified): the Potency entry in experiment [1] and in experiment [6] was “inactive” in each case. The Potency in experiment [2] is 18.6 µM (active); in experiment [3], 20.9 µM (active). Moreover, the results for the Z-AUC in experiment [5], in experiment [5] (setting [8]) and in experiment [5] (measured here: PEO4 Z-AUC) were 1.03 (inactive), 1.4 and 1.67, respectively.

As for `CCCNC(=O)[C@H]1O[C@@H]1C(=O)N[C@H](C(=O)N1CCC[C@H]1C(=O)OC)C(C)CC` (stereo partly specified), the Potency entry in experiment [1] and in experiment [6] was “inactive” each time. The Potency in experiment [2] was 6.61 µM (active); in experiment [3], 7.42 µM (active). Further, the values for the Z-AUC in experiment [5], in experiment [5] (setting [8]) and in experiment [5] (measured here: PEO4 Z-AUC) were 0.833 (inactive), 0.0577 and 0.0351, respectively.

In the case of `C[C@H]1CNCCCN1S(=O)(=O)c1cccc2cncc(F)c12`, the Potency entry in experiment [1], in experiment [2] and in experiment [3] was “inactive” each time. The values for the Z-AUC in experiment [5], in experiment [5] (setting [8]) and in experiment [5] (measured here: PEO4 Z-AUC) were -0.978 (inactive), -0.15 and 0.771, respectively.

`Nc1nc(F)nc2c1ncn2[C@@H]1O[C@H](COP(=O)(O)O)[C@@H](O)[C@@H]1O`: the Potency entry in experiment [7], in experiment [1] and in experiment [6] was “inactive” each time. Further, the Potency in experiment [2] and in experiment [3] was 1.86 µM (active) in each case. The Z-AUC is -1.15 (inactive) and -1.44 (inactive) in experiment [5]; -1.36 and -1.18 in experiment [5] (setting [8]); -0.49 and -0.861 in experiment [5] (measured here: PEO4 Z-AUC).

For `CC(C)NCCCn1c(Sc2cc(Cl)cc(Cl)c2)nc2c(N)ncnc21`, the Potency entry in experiment [1] and in experiment [6] was “inactive” in each case. In addition, the Potency in experiment [2] was 20.9 µM (active); in experiment [3] it was 18.6 µM (active). Moreover, the results for the Z-AUC in experiment [5], in experiment [5] (setting [8]) and in experiment [5] (measured here: PEO4 Z-AUC) were -1.23 (inactive), -0.363 and 0.533, respectively.

As to `OC1CCC([C@H](O)C[C@H]2c3c(F)cccc3-c3cncn32)CC1` (stereo partly specified), the Potency result in experiment [1], in experiment [2] and in experiment [3] was “inactive” each time. The Z-AUC was -0.0426 (inactive) in experiment [5], 0.377 in experiment [5] (setting [8]) and 0.204 in experiment [5] (measured here: PEO4 Z-AUC).

Turning to `N=C(N)c1ccc2nc(-c3cc(CC(=O)N[C@@H](CC(=O)O)C(=O)O)cc(-c4cc(S(N)(=O)=O)ccc4O)c3O)[nH]c2c1`, the Potency result in experiment [1], in experiment [2], in experiment [3] and in experiment [6] was “inactive” in each case. Also, the Z-AUC is -0.76 (inactive) in experiment [5], -0.562 in experiment [5] (setting [8]) and -0.379 in experiment [5] (measured here: PEO4 Z-AUC).

For `Fc1ccc(-c2csc3ncnc(NCc4ccc5c(c4)OCO5)c23)cc1`, the Potency result in experiment [1], in experiment [4] and in experiment [6] was “inactive” in each case. Besides, in experiment [2], the Potency is 8.33 µM (active). In addition, the Z-AUC in experiment [5] was 0.367 (inactive); in experiment [5] (setting [8]), 0.157; in experiment [5] (measured here: PEO4 Z-AUC), 0.314.

On to `O=c1c(-c2ccc(O)cc2)coc2c([C@@H]3O[C@H](CO)[C@@H](O)[C@H](O)[C@H]3O)c(O)ccc12`, for which the Potency entry in experiment [1], in experiment [2] and in experiment [3] was “inactive” in each case. The Z-AUC in experiment [5] was 1.23 (inactive); in experiment [5] (setting [8]) it was 1.96; in experiment [5] (measured here: PEO4 Z-AUC), 1.37.

As to `COc1cc2c(Oc3ccc4[nH]c(C)cc4c3F)ccnc2cc1OCC1(N)CC1`, the Potency entry in experiment [1] and in experiment [6] was “inactive” in each case. Besides, the results for the Potency in experiment [2] and in experiment [3] were 5.9 µM (active) and 3.72 µM (active), respectively. Besides, the values for the Z-AUC in experiment [5], in experiment [5] (setting [8]) and in experiment [5] (measured here: PEO4 Z-AUC) were 0.184 (inactive), 0.236 and 0.196, respectively.

For the compound `CN1C(=O)[C@@H](NC(=O)c2cc(Cc3ccccc3)on2)COc2ccccc21`, the Potency result in experiment [1], in experiment [2], in experiment [4] and in experiment [6] was “inactive” throughout. In addition, the Z-AUC was 0.979 (inactive) in experiment [5], 0.721 in experiment [5] (setting [8]) and 1.08 in experiment [5] (measured here: PEO4 Z-AUC).

Turning to `CCC(C)CNCC(=O)N1CCc2sccc2C1c1cccc(C)n1` (stereo unspecified), the Potency result in experiment [1], in experiment [2], in experiment [3] and in experiment [6] was “inactive” in each case. In addition, the results for the Z-AUC in experiment [5], in experiment [5] (setting [8]) and in experiment [5] (measured here: PEO4 Z-AUC) were -0.668 (inactive), -0.627 and -0.749, respectively.

As for `O=C(CCCCCCC(=O)N/N=C/c1ccc(N(c2ccccc2)c2ccccc2)cc1)NO`, the Potency in experiment [1] is 18.6 µM (active); in experiment [2], 1.18 µM (active); in experiment [3], 1.48 µM (active). Besides, the Z-AUC in experiment [5] is 1.09 (inactive); in experiment [5] (setting [8]), 0.912; in experiment [5] (measured here: PEO4 Z-AUC) it was 0.729.
